Reference: paper PMC9838217, “Structure of SALL4 zinc finger domain reveals link between AT-rich DNA binding and Okihiro syndrome”
Numbering of substitutions follows the chain as printed.

Key:
Test in all cases: HT-SELEX; high values mean tight binding
Settings in all cases: protein: recombinant; vector His6-GST; dsDNA, one strand shown
SALL4 ZFC4 WT (HT-SELEX) = biological target: T1, SALL4 ZFC4 WT (HT-SELEX) (Mus musculus, UniProt Q8BX22 870-940)
T1 sequence: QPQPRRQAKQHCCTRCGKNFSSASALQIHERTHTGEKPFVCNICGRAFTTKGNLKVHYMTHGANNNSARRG
Outline: (§1)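 For each canonical k-mer, binding signal is the read fraction as fold change versus the initial random library. Data came from up to 6 triplicate cycles in which purified recombinant mouse SALL4 zinc finger cluster 4 (residues 870–940, 1 µg) was incubated 10 min at room temperature with library DNA (1.5 µg first cycle, 200 ng later) in 100 µl of 10 mM Tris–HCl pH 7.5, 50 mM NaCl, poly(dI-dC), DTT, followed by Ni2+ bead capture, PCR amplification, MiSeq sequencing and a 6-mer scan.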

[1] = biological target: T2, SALL4 ZFC4 R900W (HT-SELEX) (Mus musculus, UniProt Q8BX22 870-940, R900W)
T2 sequence: T1 sequence with R31W
Outline: as §1

[2] = biological target: T3, SALL4 ZFC4 G921D (HT-SELEX) (Mus musculus, UniProt Q8BX22 870-940, G921D)
T3 sequence: T1 sequence with G52D
Outline: as §1

Sequence	binding signal (SALL4 ZFC4 WT (HT-SELEX)) [fold-change vs cycle 0]	binding signal [1] [fold-change vs cycle 0]	binding signal [2] [fold-change vs cycle 0]
CCCAAC	0.395 ± 0.0223	0.437 ± 0.0176	0.544 ± 0.0399
AAGGTG	0.806 ± 0.0296	0.944 ± 0.0313	0.95 ± 0.0211
TGCCAA	0.456 ± 0.0199	0.502 ± 0.00872	0.652 ± 0.0602
ACATTC	1.29 ± 0.0367	1.44 ± 0.0794	1.37 ± 0.0959
ACTACA	1.29 ± 0.0616	1.42 ± 0.0632	1.34 ± 0.0704
AATTGG	1.07 ± 0.0351	1.15 ± 0.0596	1.19 ± 0.036
AACGAT	1.21 ± 0.0566	1.27 ± 0.0691	1.23 ± 0.0814
CGCATA	0.489 ± 0.0286	0.499 ± 0.00702	0.636 ± 0.061
ACATCG	0.64 ± 0.0291	0.729 ± 0.00758	0.829 ± 0.0505
CTGATC	0.794 ± 0.0362	0.948 ± 0.0293	1.02 ± 0.0279
AAAGAT	2.08 ± 0.0847	2.1 ± 0.102	1.84 ± 0.163
ATATGA	3.11 ± 0.303	2.07 ± 0.156	1.85 ± 0.196
ATCGGG	0.397 ± 0.0233	0.457 ± 0.0142	0.568 ± 0.0671
GATTTA	1.94 ± 0.0986	1.84 ± 0.0979	1.71 ± 0.128
AATCCA	1.41 ± 0.0345	1.44 ± 0.0422	1.37 ± 0.0637
AAAGAA	1.95 ± 0.101	2.12 ± 0.151	1.8 ± 0.181
AAGTAA	2.17 ± 0.0689	2.26 ± 0.152	1.91 ± 0.204
GTATAA	2.08 ± 0.124	1.96 ± 0.165	1.74 ± 0.197
CCTCCC	0.317 ± 0.0293	0.372 ± 0.0347	0.467 ± 0.0525
AGAAGC	0.652 ± 0.0323	0.745 ± 0.0224	0.845 ± 0.0201

Sequence	binding signal (SALL4 ZFC4 WT (HT-SELEX)) [fold-change vs cycle 0]	binding signal [1] [fold-change vs cycle 0]	binding signal [2] [fold-change vs cycle 0]
CCTTGA	0.879 ± 0.0172	1.041 ± 0.00922	1.05 ± 0.0247
CTCCTA	0.926 ± 0.0641	1.07 ± 0.0219	1.05 ± 0.0362
ACTCGA	0.761 ± 0.0231	0.839 ± 0.0214	0.905 ± 0.00699
CTATGC	0.624 ± 0.0148	0.702 ± 0.0118	0.796 ± 0.0538
GAGTGA	0.906 ± 0.0342	1.02 ± 0.0645	1.05 ± 0.0602
AACCTC	0.87 ± 0.0372	0.961 ± 0.043	1.02 ± 0.0516
ATTGGG	0.725 ± 0.0369	0.818 ± 0.0162	0.856 ± 0.0353
AGTCTG	0.76 ± 0.0287	0.869 ± 0.0157	0.92 ± 0.0107
AGACGA	0.675 ± 0.0154	0.786 ± 0.0316	0.86 ± 0.0237
CTAGCC	0.314 ± 0.031	0.395 ± 0.0257	0.508 ± 0.064
CAAGGA	0.866 ± 0.0298	1.02 ± 0.0119	1.01 ± 0.0394
GTAGGA	0.827 ± 0.0404	0.946 ± 0.029	0.948 ± 0.0466
CTTATC	1.5 ± 0.0472	1.62 ± 0.0833	1.44 ± 0.0973
ACTCTA	1.37 ± 0.0421	1.48 ± 0.0703	1.43 ± 0.113
ACGTCT	0.744 ± 0.0352	0.85 ± 0.0392	0.941 ± 0.0281
ACCGTG	0.361 ± 0.00928	0.456 ± 0.013	0.547 ± 0.0682
CAAGGG	0.487 ± 0.0326	0.5882 ± 0.00585	0.665 ± 0.033
CAGAAC	0.725 ± 0.0111	0.847 ± 0.0358	0.863 ± 0.0478
CATGGA	0.865 ± 0.0271	0.95 ± 0.0312	0.985 ± 0.0405
CATACC	0.854 ± 0.0198	0.927 ± 0.0242	0.944 ± 0.0221

Sequence	binding signal (SALL4 ZFC4 WT (HT-SELEX)) [fold-change vs cycle 0]	binding signal [1] [fold-change vs cycle 0]	binding signal [2] [fold-change vs cycle 0]
CAGCAA	0.551 ± 0.0466	0.641 ± 0.0279	0.737 ± 0.0707
AGTCTA	1.25 ± 0.0412	1.41 ± 0.0887	1.37 ± 0.0788
ACGACT	0.624 ± 0.0259	0.718 ± 0.0114	0.813 ± 0.0216
CATAAG	1.63 ± 0.0634	1.59 ± 0.055	1.45 ± 0.0676
CACAAA	0.978 ± 0.0432	1.1 ± 0.0594	1.09 ± 0.0653
CTCAGC	0.369 ± 0.0266	0.414 ± 0.0118	0.525 ± 0.071
ACTCAG	0.865 ± 0.0453	0.97 ± 0.0144	0.994 ± 0.0115
GGTGTA	0.751 ± 0.0241	0.855 ± 0.0293	0.889 ± 0.0301
AAGGTC	0.725 ± 0.0449	0.885 ± 0.0273	0.943 ± 0.0196
AGAAAT	2.29 ± 0.182	2.02 ± 0.161	1.78 ± 0.161
GTCACA	0.677 ± 0.0487	0.804 ± 0.0553	0.861 ± 0.0406
GATATC	1.46 ± 0.0542	1.45 ± 0.075	1.39 ± 0.0375
AATGCC	0.502 ± 0.015	0.5601 ± 0.00429	0.704 ± 0.0636
AATTAC	2.12 ± 0.116	2 ± 0.127	1.82 ± 0.181
CCACTA	0.774 ± 0.0352	0.855 ± 0.0167	0.895 ± 0.0113
ATTCGC	0.463 ± 0.033	0.495 ± 0.0145	0.637 ± 0.0822
GTCAAA	0.9908 ± 0.00315	1.12 ± 0.0182	1.13 ± 0.0122
CATATG	1.44 ± 0.156	1.37 ± 0.112	1.32 ± 0.0777
CGGGAA	0.362 ± 0.00736	0.417 ± 0.0262	0.499 ± 0.0534
CATCGA	0.706 ± 0.0155	0.749 ± 0.0387	0.854 ± 0.0254
